# Screens (PubChem BioAssay)
# CHT block: human CHT choline transport inhibition; CHT-expressing cells, membrane potential dye, choline response; active compounds read low; B-score at 10 µM; hit rate 0.86% among 310,000; AID 488975;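 active = B-score over 3 SD under the library average, and starting fluorescence ratio not unusually high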;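 note: choline stimulus applied at its EC90 after an EC20 pre-addition; B-score computed on integrated fluorescence ratio after choline addition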
# EP2 modulator: EP2 receptor (human) modulation | P43116 | EP2-expressing cells, cAMP HTRF FRET, PGE2 co-stimulation | induction, % at 25 µM | hit rate 0.83% among 260,000 | AID 940;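 active = compounds whose cAMP rise, as percent of the full-agonist control response, exceeds 60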;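 note: rat C6 glioma line stably carrying human EP2 under a CMV promoter; the protocol text gives 20 µM as final concentration; 100% = response of wells given 1 µM PGE2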
# Target sequence (P43116 whole entry, looked up): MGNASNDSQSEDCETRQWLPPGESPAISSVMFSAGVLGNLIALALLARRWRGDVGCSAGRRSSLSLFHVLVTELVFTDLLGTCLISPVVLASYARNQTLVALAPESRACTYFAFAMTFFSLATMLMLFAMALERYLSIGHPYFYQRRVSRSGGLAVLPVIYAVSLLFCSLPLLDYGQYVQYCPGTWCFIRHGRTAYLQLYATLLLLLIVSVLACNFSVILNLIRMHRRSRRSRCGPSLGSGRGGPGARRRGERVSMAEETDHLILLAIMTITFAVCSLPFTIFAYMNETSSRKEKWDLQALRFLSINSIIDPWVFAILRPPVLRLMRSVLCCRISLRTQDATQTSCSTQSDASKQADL
# PGE2 EP2 inh: blocks the human prostaglandin E2 receptor EP2 | C6 glioma cells expressing human EP2, cAMP TR-FRET; cells stimulated with saturating PGE2 | inhibition, % at 25 µM | hit rate 0.52% among 260,000;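 active = percent inhibition above 40 after rounding to a whole number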;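 note: rat C6 glioma host cells with rolipram phosphodiesterase inhibitor present; the protocol text gives 20 µM as final concentration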
# CHT PAM: human CHT allosteric activation. Q9GZV3. CHT-expressing cells, membrane potential dye, choline EC20; active compounds read high; LV-AA mutant CHT in HEK293 cells. B-score at 10 µM. hit rate 0.49% among 310,000;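 active = initial fluorescence not abnormally high and integrated response B-score, plate-corrected, over 3 SD above library mean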
# EP2 cAMP induct: EP2 receptor cAMP induction, counter-screens negative. shares compounds with EP2 modulator. C6 glioma EP2 cells, cAMP HTRF induction; plus low (about EC15) PGE2 agonist. calls only at 20 µM (by protocol). hit rate 47% among 1,300;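 active = cAMP induction above 50% in the main assay while under 30% in all four parallel counter assays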;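 note: rat C6 glioma cells stably expressing human EP2 receptor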
# * = called active by the depositor; i = inactive; x = no result given; + = active, no number; ! = not confirmed by another sample. Only some compounds are listed: those with a hit (about 2.1% of all), similar ones and a draw of the others.
SMILES,CHT block,EP2 modulator,PGE2 EP2 inh,CHT PAM,EP2 cAMP induct
COC(=O)CSc1nc(Cc2ccccc2)nc2ccccc12,i,67*,13,i,+
Cc1ccc2cc(CN(CC3CCCO3)C(=S)NCc3ccccc3)c(=O)[nH]c2c1C (configuration not stated),x,-8,14,x,x
Cc1ccc(C(=O)c2cc([N+](=O)[O-])ccc2N2CC(C)OC(C)C2)cc1 (configuration not stated),i,25,17,i,x
Cn1c(SCc2nnc(-c3ccccc3)o2)nnc1-c1cccs1,x,-18,9,x,x
COc1ccc(S(=O)(=O)N(CC(=O)Nc2cccnc2)c2ccccc2)cc1,x,-23,12,x,x
COC(=O)c1ccc(-c2ccco2)n1Cc1ccccc1Cl,i,71*,6,i,+
Cc1ccc(Nc2nc(N)c3ccccc3n2)cc1,x,-60,11,x,x
CCC(C)N(C)C(=O)c1cc2ccccc2c(-c2ccccc2Cl)n1 (configuration not stated),i,70*!,8,i,i
O=C(OCc1ccc(Cl)cc1)c1cccnc1Cl,i,-34,13,i,x
C=CCn1c(SCc2c(C)noc2C)nc2sc(C)c(C)c2c1=O,i,62*,8,i,+
CC1CCc2cc(F)cc3c(O)c(C(=O)NCc4ccco4)c(=O)n1c23 (configuration not stated),x,69*,x,x,i
CCC(Sc1nc(-c2ccccc2)c(C#N)c(=O)[nH]1)C(=O)Nc1cc(C)on1 (configuration not stated),i,76*,50*,i,i
Cn1c(COc2ccc(Br)cc2)nnc1SCC(=O)NC1CCCCC1,x,-37,6,x,x
CSc1nnc(-c2ccc(F)cc2)o1,i,72*,20,i,i
O=c1c2cn[nH]c2nc(SCc2ccccc2F)n1-c1ccc(Br)cc1,i,83*,13,i,+
COc1ccc(/C=C/C(=O)c2ccc(O)cc2O)cc1,x,-22,13,x,x
Cc1cccc(/C=N/Nc2cc(N3CCOCC3)nc(N3CCOCC3)n2)c1,i,80*,4,i,+
Cc1sc2ncnc(SCC(=O)N3CCN(C(=O)c4ccco4)CC3)c2c1C,i,27,25,i,x
O=C(c1cc(=O)[nH]c2ccccc12)N1CCN(c2cccc(C(F)(F)F)c2)CC1,i,-32,7,i,x
CCCCC(=O)C1CCN(Cc2ccccc2)CC1,i,106*,8,i,i
O=C(Cn1[nH]c(=O)c2ccccc2c1=O)OCC(=O)N1CCCc2ccccc21,i,3,9,i,x
COc1ccc(N2CCN(C(=O)CSc3nc4c(C)cccc4cc3C#N)CC2)cc1,x,5,11,x,x
CCOC(=O)C1CCN(C(c2cc3cc(C)ccc3[nH]c2=O)c2nnnn2Cc2ccccc2)CC1 (configuration not stated),x,-7,11,x,x
CCCCOC(=O)n1c(=S)oc2cc(Cl)ccc21,i,71*,13,i,i
CCC(Sc1nc2ccccc2s1)C(=O)Nc1nnc(C)s1 (configuration not stated),i,-3,5,i,x
SMILES,CHT block,EP2 modulator,PGE2 EP2 inh,CHT PAM,EP2 cAMP induct
CCOC(=O)C(=O)Nc1sc(C(=O)Nc2ccc(C)cc2)c(C)c1C(=O)OC,x,-20,7,x,x
CS(=O)(=O)c1ccccc1C(=O)N(CCc1ccccc1)Cc1ccccc1,i,x,x,i,x
COc1cc2c(cc1OC)C(c1ccc(-c3ccc(Cl)cc3Cl)o1)=NCC2,i,-22,x,i,x
Clc1ccc(CSc2nncn2-c2ccccn2)cc1,i,-27,4,i,x
O=C(c1nc2ccccc2s1)C1CCN(C(=O)c2cccs2)CC1,x,-92,x,x,x
CCOC(=O)c1c(-c2cccs2)csc1NC(=O)CN1CCOCC1,i,69*,11,i,i
COc1ccccc1C1c2[nH]c3ccccc3c2CCN1Cc1cnc(C)s1 (configuration not stated),x,80*,8,x,+
C=C(C)Cn1c(C)cc(C)c(S(=O)(=O)c2cccc(C)c2)c1=O,i,90*,6,i,+
O=C(N=C1SCC(=O)N1c1ccccc1Cl)c1ccccc1,x,67*,6,x,i
CN1CCN(c2ccc(Cl)cc2NC(=O)c2ccc(S(=O)(=O)N3CCCCCC3)cc2)CC1,i,-45,13,i,x
O=C(Cc1ccc2c(c1)OCO2)NC1(c2ccc3c(c2)OCO3)CCCC1,x,28,0,x,x
CC1CCCN(S(=O)(=O)c2ccc(S(=O)(=O)N(C)C)cc2)C1 (configuration not stated),x,-27,5,x,x
Cc1oc(-c2ccc(Cl)cc2)nc1CS(=O)CC(=O)NCc1ccccc1 (configuration not stated),i,x,x,i,x
COc1c(F)c(F)cc2c(=O)c(C(=O)O)cn(C3CC3)c12,i,x,x,i,x
Cn1c(=O)c2c(nc(CN3CCN(c4ccccc4)CC3)n2Cc2c(F)cccc2Cl)n(C)c1=O,i,71*,2,i,i
CC(C)c1ccc(/C=N/Nc2cc(N3CCOCC3)nc(N3CCOCC3)n2)cc1,i,96*,9,i,+
CCOc1ccccc1N(CC(=O)NCc1ccco1)S(=O)(=O)c1ccc(C)cc1,x,11,13,x,x
Cn1c(SCC(=O)N2CCCc3ccccc32)nnc1-c1ccc(Cl)cc1,x,-1,5,x,x
COc1ccc(/C=N/N(C(C)=O)c2nc(-c3ccc(C)cc3)cs2)cc1,i,37,9,i,x
Cc1cc(NC(=O)C2=C(O)c3ccccc3S(=O)(=O)N2C)no1,i,69*!,10,i,i
O=C(c1ccc(OC2CSC2)cc1)N1C2CCC1CC(c1ccc(F)cc1)C2 (configuration not stated),x,-80,x,x,x
O=C(O)CCN1C(=O)/C(=C/c2cn(-c3ccccc3)nc2-c2cccs2)SC1=S,x,71*,4,x,+
CCOC(=O)C1=C(C)N(C)C(C)=C(C(=O)OCC)C1c1ccccc1,i,67*,10,i,+
C=CCn1c(CNC(=O)c2cccs2)nnc1SCC(=O)c1ccc(Br)cc1,i,52,5,i,i
Cc1cc2cc3c(cc2nc1SCC(=O)OC(C)C)OCO3,x,68*,x,x,+
SMILES,CHT block,EP2 modulator,PGE2 EP2 inh,CHT PAM,EP2 cAMP induct
Cc1cc(C)c2[nH]c(=O)c(CN(CC3CCCO3)C(=O)Nc3cccc(Cl)c3)cc2c1 (configuration not stated),x,-53,5,x,x
CN(C)S(=O)(=O)NCCN1CCCCC1,x,2,10,x,x
CC1CC(C)CN(CC(=O)NC(c2ccccc2)c2ccccc2)C1 (configuration not stated),i,72*,9,i,i
O=c1c2c(n3nnnc3n1-c1ccccc1)-c1ccccc1CC21CCCC1,i,73*,20,i,+
C#CCN1C(C)=C(C(=O)OC)C(c2cccc([N+](=O)[O-])c2)C(C(=O)OCC)=C1C (configuration not stated),i,52,9,i,i
Fc1ccc(-c2cc(-c3ccccc3)nc(-n3cccn3)n2)cc1,i,41,12,i,+
